Test results from PubChem BioAssay (NCATS).
Results filed as inconclusive are left out. The source made the active and inactive calls. Calls come from the whole dose curve; as a rule, active = well fitted curve in the direction sought with a large enough effect; inconclusive = small, poorly fitted or top-dose-only effect, or another doubt; inactive = no such curve, though single readings can be large; an effect the other way counts as inactive or inconclusive.

What was measured:
[1] = Quantitative High-Throughput drug screen in 47 multiple myeloma cell lines against the NCATS MIPE library collection: OCIMY1_PLB cell viability assay (AID 1918979); note: nearly all actives have a fitted effect of over 35% in size
Outline: (§1)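 Viability after 48 h drug exposure was measured as ATP-dependent luminescence. Cells, 500 per well, sat at 37 °C under 5% CO2; DMSO wells set 100%, media-only wells 0%.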

[2] = Quantitative High-Throughput drug screen in 47 multiple myeloma cell lines against the NCATS MIPE library collection: MM1S_ATCC cell viability assay (AID 1918980); note: nearly all actives have a fitted effect of over 45% in size; note: potency is the fitted concentration of half-maximal effect
Outline: as §1

[3] = Quantitative High-Throughput drug screen in 47 multiple myeloma cell lines against the NCATS MIPE library collection: MM1R_ATCC cell viability assay (AID 1918981); note: nearly all actives have a fitted effect of over 35% in size; note: potency is the fitted concentration of half-maximal effect
Outline: as §1

[4] = Quantitative High-Throughput drug screen in 47 multiple myeloma cell lines against the NCATS MIPE library collection: LP1_DSMZ cell viability assay (AID 1918982); note: nearly all actives have a fitted effect of over 35% in size; note: potency is the fitted concentration of half-maximal effect
Outline: as §1

[5] = Quantitative High-Throughput drug screen in 47 multiple myeloma cell lines against the NCATS MIPE library collection: KMS34_JCRB cell viability assay (AID 1918985); note: nearly all actives have a fitted effect of over 40% in size; note: potency is the fitted concentration of half-maximal effect
Outline: as §1

[6] = Quantitative High-Throughput drug screen in 47 multiple myeloma cell lines against the NCATS MIPE library collection: OPM1_PLB cell viability assay (AID 1918989); note: nearly all actives have a fitted effect of over 40% in size; note: potency is the fitted concentration of half-maximal effect
Outline: as §1

[7] = Quantitative High-Throughput drug screen in 47 multiple myeloma cell lines against the NCATS MIPE library collection: SKMM1_PLB cell viability assay (AID 1919863); details: SKMM1 myeloma viability, CellTiter-Glo ATP, 48 h; viability: stronger effect = lower value; note: nearly all actives have a fitted effect of over 35% in size; note: potency is the fitted concentration of half-maximal effect
Outline: as §1

[8] = Quantitative High-Throughput drug screen in 47 multiple myeloma cell lines against the NCATS MIPE library collection: U266_ATCC cell viability assay (AID 1919864); note: nearly all actives have a fitted effect of over 35% in size; note: potency is the fitted concentration of half-maximal effect
Outline: as §1

[9] = Quantitative High-Throughput drug screen in 47 multiple myeloma cell lines against the NCATS MIPE library collection: XG6_PLB cell viability assay (AID 1919865); note: nearly all actives have a fitted effect of over 40% in size; note: potency is the fitted concentration of half-maximal effect
Outline: as §1

[10] = Quantitative High-Throughput drug screen in 47 multiple myeloma cell lines against the NCATS MIPE library collection: XG1_PLB cell viability assay (AID 1919866); note: nearly all actives have a fitted effect of over 35% in size; note: potency is the fitted concentration of half-maximal effect
Outline: as §1

[11] = Quantitative High-Throughput drug screen in 47 multiple myeloma cell lines against the NCATS MIPE library collection: VP6_DJ cell viability assay (AID 1919867); note: nearly all actives have a fitted effect of over 40% in size; note: potency is the fitted concentration of half-maximal effect
Outline: as §1

[12] = Quantitative High-Throughput drug screen in 47 multiple myeloma cell lines against the NCATS MIPE library collection: NCIH929_DSMZ cell viability assay (AID 1918978); note: nearly all actives have a fitted effect of over 35% in size; note: potency is the fitted concentration of half-maximal effect
Outline: as §1

[13] = Quantitative High-Throughput drug screen in 47 multiple myeloma cell lines against the NCATS MIPE library collection: KMS28PE_JCRB cell viability assay (AID 1918983); note: nearly all actives have a fitted effect of over 35% in size; note: potency is the fitted concentration of half-maximal effect
Outline: as §1

[14] = Quantitative High-Throughput drug screen in 47 multiple myeloma cell lines against the NCATS MIPE library collection: L363_DSMZ cell viability assay (AID 1918984); note: nearly all actives have a fitted effect of over 40% in size; note: potency is the fitted concentration of half-maximal effect
Outline: as §1

[15] = Quantitative High-Throughput drug screen in 47 multiple myeloma cell lines against the NCATS MIPE library collection: PE2_PLB cell viability assay (AID 1919869); note: nearly all actives have a fitted effect of over 35% in size; note: potency is the fitted concentration of half-maximal effect
Outline: as §1

[16] = Quantitative High-Throughput drug screen in 47 multiple myeloma cell lines against the NCATS MIPE library collection: OCIMY5_PLB cell viability assay (AID 1918988); note: nearly all actives have a fitted effect of over 65% in size; note: potency is the fitted concentration of half-maximal effect
Outline: as §1

[17] = Quantitative High-Throughput drug screen in 47 multiple myeloma cell lines against the NCATS MIPE library collection: UTMC2_PLB cell viability assay (AID 1919868); details: CellTiter-Glo ATP luminescence, 48 h; viability (% of DMSO control): at 45.8 µM (top of the series); note: nearly all actives have a fitted effect of over 55% in size
Outline: as §1

[18] = Quantitative High-Throughput drug screen in 47 multiple myeloma cell lines against the NCATS MIPE library collection: OCIMY7_PLB cell viability assay (AID 1918987); note: nearly all actives have a fitted effect of over 65% in size; note: potency is the fitted concentration of half-maximal effect
Outline: as §1

CN(C)[C@@H]1C(=O)C(C(N)=O)=C(O)[C@@]2(O)C(=O)C3=C(O)c4c(O)cccc4[C@@](C)(O)[C@H]3[C@H](O)[C@@H]12
active: Potency [2] 5.9 µM | Potency [5] 3.72 µM | Potency [7] 14.8 µM | Potency [8] 18.7 µM | Potency [9] 5.9 µM | Potency [10] 16.6 µM | Potency [11] 23.5 µM
inactive: Potency [1] | Potency [3] | Potency [4] | Potency [6]

Oc1ccc2c3c1O[C@H]1c4[nH]c5c(c4C[C@@]4(O)[C@@H](C2)N(CC2CC2)CC[C@]314)C[C@@]1(O)[C@H]2Cc3ccc(O)c4c3[C@@]1(CCN2CC1CC1)[C@H]5O4
inactive: Potency [12] | Potency [2] | Potency [3] | Potency [4] | Potency [13] | Potency [14] | Potency [5] | Potency [6] | Potency [9] | Potency [15]

C[C@]12CC[C@H]3[C@@H](CCC4=CC(=O)CC[C@@]43C)[C@H]1CC[C@H]2OC(=O)CCC1CCCC1
active: Potency [16] 20.9 µM
inactive: Potency [1] | Potency [13] | Potency [14] | Potency [8] | Potency [10] | Potency [11]

O=C1C=CC[C@@H]2[C@H]3CCCN4CCC[C@@H](CN12)[C@@H]34
active: Potency [2] 20.9 µM | Potency [13] 16.6 µM | Potency [16] 2.96 µM | Potency [8] 16.6 µM
inactive: Potency [1] | Potency [4] | Potency [14] | Potency [5] | viability [7] 117% | Potency [10] | Potency [17]

CC(=O)Nc1ccc(OC[C@](C)(O)C(=O)Nc2ccc([N+](=O)[O-])c(C(F)(F)F)c2)cc1
inactive: Potency [12] | Potency [6]
active: Potency [18] 10.5 µM

N=c1c2c(-c3ccccc3)c(-c3ccccc3)n(Cc3ccccc3)c2ncn1C1CCC(O)CC1 (configuration not stated)
active: Potency [12] 1.32 µM | Potency [2] 5.26 µM | Potency [3] 18.7 µM | Potency [4] 23.5 µM | Potency [13] 11.8 µM | Potency [14] 5.26 µM | Potency [5] 13.2 µM | Potency [18] 0.132 µM | Potency [16] 11.8 µM | Potency [6] 3.32 µM | Potency [7] 16.6 µM | Potency [8] 4.69 µM | Potency [9] 6.62 µM | Potency [11] 0.0935 µM | Potency [15] 4.69 µM

C[C@@]12OC(=O)[C@]1([C@@H](O)[C@@H]1C=CCCC1)NC(=O)[C@H]2CCCl
active: Potency [12] 0.001 µM | Potency [2] 0.0053 µM | Potency [3] 0.0037 µM | Potency [4] 0.0166 µM | Potency [13] 0.0083 µM | Potency [5] 0.0105 µM | Potency [18] 0.001 µM | Potency [16] 0.0047 µM | Potency [6] 0.001 µM | Potency [7] 0.105 µM | Potency [8] 0.0132 µM | Potency [11] 0.001 µM | Potency [15] 0.0083 µM

O=C1CCC[C@@H]2[C@H]3CCCN4CCC[C@@H](CN12)[C@@H]34
inactive: Potency [12] | Potency [6] | Potency [9] | Potency [10] | Potency [15]

CC[C@H]1C=CC=CC[C@@H](C)[C@H](O)[C@@](C)(O)C(=O)[C@@H](C)[C@H](O)[C@@H](C)C(=O)[C@@H](C)[C@H](O)[C@@H](C)C=CC(=O)O[C@@H]2[C@@H](C)[C@H](CC1)O[C@]1(CC[C@H](C)[C@H](C[C@@H](C)O)O1)[C@H]2C
active: Potency [12] 0.0296 µM | Potency [13] 20.9 µM | Potency [14] 0.001 µM | Potency [18] 0.001 µM | Potency [16] 0.0017 µM | Potency [7] 20.9 µM | Potency [8] 20.9 µM | Potency [11] 0.001 µM | Potency [15] 9.35 µM

O=C(NCC1CCOCC1)c1cnc(Nc2ccc(Cl)cc2Cl)nc1C(F)(F)F
inactive: Potency [13] | Potency [5] | Potency [6] | viability [7] 104%
active: Potency [12] 4.69 µM | Potency [2] 3.32 µM | Potency [8] 8.33 µM | Potency [9] 6.62 µM | Potency [11] 6.62 µM

CC=C(C)C(=O)N[C@@H](c1ccccc1)[C@@H](O)C(=O)O[C@H]1C[C@@]2(O)[C@@H](OC(=O)c3ccccc3)[C@@H]3[C@]4(OC(C)=O)CO[C@@H]4C[C@H](O)[C@@]3(C)C(=O)[C@H](OC(C)=O)C(=C1C)C2(C)C
inactive: Potency [12] | Potency [2] | Potency [3] | Potency [4] | Potency [13] | Potency [5] | Potency [16] | viability [7] 60.8% | Potency [9] | Potency [10] | Potency [11] | Potency [17] | Potency [15]

C[C@]12CC[C@@H]3[C@@H](CCC4=CC(=O)CC[C@@H]43)[C@@H]1CC[C@@H]2OC(=O)CCc1ccccc1
inactive: Potency [1] | Potency [2] | Potency [8] | Potency [15]

O=C(Oc1ccc([N+](=O)[O-])cc1)N1CCC(C(O)(c2ccc3c(c2)OCO3)c2ccc3c(c2)OCO3)CC1
active: Potency [9] 16.6 µM | Potency [15] 16.6 µM
inactive: Potency [1] | Potency [3] | Potency [4] | Potency [13] | Potency [5] | Potency [16] | viability [7] 123% | Potency [11]

CCOC(=O)c1c(C(C#N)=CN)c2ccc(Cl)c(Cl)c2n1C
inactive: Potency [1] | Potency [6] | Potency [9] | Potency [11] | Potency [15]
active: Potency [2] 23.5 µM

CCN1C[C@]2(OC(=O)c3ccccc3NC(C)=O)CC[C@H](OC)[C@@]34[C@H]5CC6[C@@H](OC)C[C@](O)(C(C[C@@H]23)[C@@H]14)[C@@]5(O)[C@@H]6OC
inactive: Potency [12] | Potency [2] | Potency [3] | Potency [4] | Potency [13] | Potency [14] | Potency [18] | Potency [16] | Potency [6] | Potency [8] | Potency [9] | Potency [10] | Potency [15]

O=C(N[C@H]1CN2CCC1CC2)c1ccc(Cl)cc1
active: Potency [2] 2.96 µM | Potency [8] 4.18 µM | Potency [9] 8.33 µM | Potency [11] 7.43 µM
inactive: Potency [3] | Potency [4] | Potency [13] | Potency [5] | Potency [6]

COC(=O)[C@@H](N)CCCN=C(N)N[N+](=O)[O-]
inactive: Potency [12] | Potency [2] | Potency [3] | Potency [4] | Potency [13] | Potency [5] | Potency [8] | Potency [9] | Potency [15]
